# F-actin modifier: modifiers of F-actin cytoskeleton organization, primary screen, imaging, HUVEC, phalloidin staining, high-content imaging; 91,000 tested, 0.18% active; inhibition, % at 2 µM; HUVEC TNFa F-actin phalloidin imaging;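 active = inhibition above the batch mean plus 3 SD and confirmed as a hit by visual image inspection, cut at about 30% in these data, passing the limit was not always enough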
# CYP2C19 act: human CYP2C19 activators, primary screen, biochemical, luminescence. recombinant CYP2C19, luciferin-H EGE luminescence; hits give high values; 0 = fully inhibited enzyme, 1 = untreated enzyme. Cytochrome P450 2C19 (Homo sapiens), P33261. activation factor at 5 µM. 96,000 tested, under 10 active;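 active = activation factor of at least 2 at 5 µM in the primary screen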;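 note: 0 = wells with 2.5 mM tranylcypromine and 1 = vehicle-only wells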
# Target sequence (P33261 whole entry, looked up): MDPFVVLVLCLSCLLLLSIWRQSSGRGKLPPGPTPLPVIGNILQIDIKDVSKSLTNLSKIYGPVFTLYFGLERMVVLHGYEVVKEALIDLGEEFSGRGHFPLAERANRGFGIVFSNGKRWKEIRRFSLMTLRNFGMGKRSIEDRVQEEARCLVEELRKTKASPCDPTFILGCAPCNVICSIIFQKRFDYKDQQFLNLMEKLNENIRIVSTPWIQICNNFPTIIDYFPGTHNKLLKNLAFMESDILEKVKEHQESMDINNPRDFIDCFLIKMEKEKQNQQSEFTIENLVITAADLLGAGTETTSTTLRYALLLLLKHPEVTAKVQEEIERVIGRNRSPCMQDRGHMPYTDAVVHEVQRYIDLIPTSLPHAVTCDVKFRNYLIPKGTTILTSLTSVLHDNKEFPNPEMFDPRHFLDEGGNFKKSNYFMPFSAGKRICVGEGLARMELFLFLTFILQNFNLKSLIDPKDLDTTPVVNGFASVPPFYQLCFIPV
# CYP2C19 inhib: blockers of cytochrome P450 2C19 activity – biochemical, luminescence, ADME assay, primary screen | inhibition, % at 5 µM | CYP2C19 Supersomes, luciferin-H EGE luminescence, 30 min | 96,000 tested, 21% active;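 active = CYP2C19 inhibition above a set limit at 5 µM in the primary screen, cut at about 50% in these data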;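 note: plate controls were negative control wells for no effect and 2.5 mM tranylcypromine positive control for full effect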
# CYP2C9 inh: blockers of cytochrome P450 2C9 activity – biochemical, luminescence, ADME assay, primary screen; P11712; CYP2C9 Supersomes, luciferin-H conversion; inhibition, % at 5 µM; 96,000 tested, 20% active;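 active = blocking of liver enzyme CYP2C9 beyond about 50% at 5 µM, limit read from the data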
# E-sel TNF inh: E-selectin induction blockers in HUVEC – imaging, immunofluorescence, high content, primary screen; inhibition, % at 2 µM; 120,000 tested, 0.71% active; HUVEC TNFa-induced E-selectin immunofluorescence; AID 1246, 2008;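 active = inhibition above the batch mean plus 3 SD, and confirmed as a hit on visual image review, cut at about 43% in these data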;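 note: 0% = TNF-stimulated DMSO wells and 100% = unstimulated control wells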
# CYP2C9 activ: human CYP2C9 activators, primary screen, biochemical, luminescence | activation factor at 5 µM | Cytochrome P450 2C9 (Homo sapiens), P11712 | recombinant CYP2C9, luciferin-H conversion; hits give high values; factor 1 = untreated enzyme, 0 = blocked | AID 1024, 2008 | 96,000 tested, 1.4% active;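 active = activation factor of 2 or more for CYP2C9 at a 5 µM dose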;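 note: 0 = sulfaphenazole-blocked wells and 1 = vehicle-only wells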
# Numbers without * were called inactive; / = no result given. Sampled rows, rich in hits. Any-hit rate of the full collection: about 22%.
SMILES,F-actin modifier,CYP2C19 act,CYP2C19 inhib,CYP2C9 inh,E-sel TNF inh,CYP2C9 activ
CC(C)CCCC(C)NS(=O)(=O)Cc1ccccc1 (stereo not drawn),-8,0.5,55*,92*,26,0.1
Cc1ccc(-c2n[nH]c(=O)c3ccccc23)cc1S(=O)(=O)NCCO,-8,0.8,22,-1,14,1
CCOC(=O)/C=C1\SCC(=O)N1CC(=O)Nc1ccc(C(C)C)cc1,3,0.6,36,22,-5,0.8
O=C(Nc1ccc(Br)cc1)C1CCCN1S(=O)(=O)c1cccs1 (stereo not drawn),12,0,96*,90*,-8,0.1
CCCCOc1ccc(C(=O)CCNC(C(=O)O)C(C)CC)cc1 (stereo not drawn),7,/,/,/,-5,/
Cc1nc2cc(NC(=O)Nc3ccc(N4CCOCC4)cc3)ccc2n1C,9,0.9,11,18,16,0.8
COc1ccc(NC(=O)c2ccc(COc3ccccc3)o2)cc1,-24,0.8,21,39,-9,0.6
O=C(NCc1cc(C(F)(F)F)cc(C(F)(F)F)c1)C1CC(c2ccccc2[N+](=O)[O-])=NO1 (stereo not drawn),-1,0.5,48,-10,-13,1.1
N=c1sccn1CC(=O)NCc1ccc(Cl)cc1Cl,/,/,/,/,31,/
CC1(C)CC(CCNS(=O)(=O)c2ccccc2)(c2ccccc2)CCO1 (stereo not drawn),/,/,/,/,-3,/
Brc1ccc(-c2nc3ncccn3c2Nc2ccc3c(c2)OCCO3)o1,/,0.5,47,58*,8,0.4
Cc1ccc(N(CC(=O)NCc2cccs2)S(=O)(=O)c2cccs2)cc1,-5,0,96*,74*,/,0.3
CC(C)Cn1c(-c2ccc(F)cc2)n[nH]c1=S,-29,0.1,86*,19,5,0.8
CCc1nnc(NC(=O)CN2CCOCC2)s1,-3,1.1,-13,-20,/,1.2
Cn1c(=O)c2c(SC3CCCC3)nc(CC(C)(C)C)nc2n(C)c1=O,-1,/,/,/,/,/
O=C(CSc1ccc(Cl)cc1)Nc1ccc(N2CCN(C(=O)c3ccco3)CC2)cc1,5,0.6,45,64*,-7,0.4
CCOC(=O)CSc1nc2ccccc2c(=O)n1CC,4,0.8,24,26,-9,0.7
Cc1ccc(S(=O)(=O)N2CCN(c3ccc4nnc(-c5ccccc5)n4n3)CC2)cc1,12,0.1,95*,99*,/,0
CC(C)CC(OC(=O)c1cccs1)C(=O)NCC1CCCO1 (stereo not drawn),9,0.4,58*,84*,/,0.2
Cc1c(N2C(=O)/C(=C\c3cccc4ccccc34)SC2=S)c(=O)n(-c2ccccc2)n1C,1,0.3,71*,25,3,0.8
O=C1CN(C(=O)CN2CCOCC2)C(c2ccccc2)c2cc(Br)ccc2N1 (stereo not drawn),7,0.4,65*,68*,/,0.3
NC(=O)[C@@H]1CCCNc2c(I)cc([N+](=O)[O-])cc2C(=O)N[C@@H](CO)C(=O)NCC(=O)N1,/,/,/,/,-7,/
COc1ncnc2sc(-c3ccccc3)cc12,/,0.2,76*,20,-21,0.8
Cc1cccc(N(CC(=O)NC2CCCC2)C(=O)c2c(C)noc2C)c1,-14,0.9,9,28,1,0.7
COC(C(=O)NC1CCCCCCC1)c1ccccc1 (stereo not drawn),/,/,/,/,7,/
SMILES,F-actin modifier,CYP2C19 act,CYP2C19 inhib,CYP2C9 inh,E-sel TNF inh,CYP2C9 activ
Cc1ccc(C(=O)Nc2ccc3c(c2)OCCO3)o1,8,0.5,46,25,-13,0.8
CC1CCCN(S(=O)(=O)c2ccc(S(=O)(=O)NC(C)c3cccs3)cc2)C1 (stereo not drawn),-6,0,100*,74*,-8,0.3
CCOC(=O)CSC1=C(C#N)C(c2ccccc2OCC)C(C(=O)OCC)C(=O)N1 (stereo not drawn),3,0,99*,84*,/,0.2
COc1ccc(CCNC(=O)C(=O)NCC2OCCN2S(=O)(=O)c2ccc(Br)cc2)cc1 (stereo not drawn),/,/,/,/,1,/
Cc1ccc(S(=O)(=O)Nc2ccccc2C(N)=O)cc1,12,0.8,23,-109,25,2.1*
CCOC(=O)N1CCN(S(=O)(=O)c2cccc3ccc(C)nc23)CC1,-14,0.3,66*,-69,-1,1.7
O=C(CN(CC1CCCO1)C(=O)CNS(=O)(=O)c1ccccc1)NCc1ccco1 (stereo not drawn),/,/,/,/,-17,/
CC1(C)CSC(=S)N1S(=O)(=O)c1ccccc1,-44,0.2,75*,31,9,0.7
COc1ccc(C(C)=O)cc1CN1C(=O)NC2(CCCCCC2)C1=O,-2,0.1,88*,29,-1,0.7
O=C(NN1CCOCC1)c1cc(-c2ccc(Br)cc2)nc2ccccc12,/,/,/,/,-5,/
Cc1nnc(SCC(=O)N2CCN(Cc3ccccc3)CC2)s1,4,0.1,89*,19,-6,0.8
CN(C)C(=O)c1ccccc1Sc1cc(Cl)ccc1Cl,5,0.2,75*,-10,21,1.1
CCC(=O)Nc1ccc(-c2nn3c(C)nnc3s2)cc1,-6,/,/,/,6,/
CCN(CC)S(=O)(=O)c1ccc(N/N=C/c2cc(OC)ccc2O)nc1,/,/,/,/,23,/
CCN(CC)S(=O)(=O)c1ccc(OCC(=O)NCc2ccccc2)cc1,6,1,-3,67*,-1,0.3
COc1ccc(/C=N/NC(=O)C(O)(c2ccccc2)c2ccccc2)cc1OC,/,/,/,/,-9,/
COc1ccccc1NC(=O)C1=C(C)NC2=C(C(=O)CC(c3ccc(OC)c(OC)c3)C2)C1c1coc2ccccc2c1=O (stereo not drawn),/,/,/,/,-7,/
CCN(CCCNC(=O)Cn1ncc2c(=O)oc3ccccc3c21)c1cccc(C)c1,-6,0.4,64*,70*,/,0.3
COc1ccc(C2C(C#N)=C(C)NC3=C2C(=O)CC(C)(C)C3)c(OC)c1 (stereo not drawn),-2,0.9,13,39,2,0.6
COC(=O)C1SCC2C(=O)N(Cc3ccc(Cl)cc3)CC(=O)N21 (stereo not drawn),/,/,/,/,-56,/
COc1cc(Cl)c(C)cc1NC(=O)COc1cc(C)nc(C(C)C)n1,/,0.5,48,51*,-10,0.5
Fc1cccc(NC(=S)NCCc2ccccc2)c1,/,/,/,/,-5,/

# Assay outcomes from PubChem BioAssay.
